This note sets out measurements from the supplement of paper PMC6135742.

The structures appear in SMILES notation. Structures can show the parent of a compound that is named as a salt. ± gives the standard deviation of the averaged measurements. Whole data set: some 2,600 compounds, median “MBP+ mature oligodendrocyte number relative to DMSO vehicle control” near -0.34, cut for the highest 2% near 13. Shown is part of a subset that was picked to be rich in the highest values.
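Note: 10 µM single dose with 3-day oligodendrocyte differentiation.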

The test relates to jimpy (Plp1 jimpy) mouse iPSC-derived oligodendrocyte progenitor cells. In words: MBP+ mature oligodendrocyte number relative to DMSO vehicle control (SDs above negative control mean); higher = more surviving jimpy oligodendrocytes (rescue). The note with it: 10 µM; 3 days.
With `COc1ccccc1CN[C@H]1CCCN[C@H]1c1ccccc1`, the “MBP+ mature oligodendrocyte number” value is -0.711.

`CSc1c(C)c(SC)n2ccncc12` [Oltipraz metabolite M2]: the “MBP+ mature oligodendrocyte number” value was -2.35.

For `CC(C)NC[C@H](O)COc1ccc(CCOCC2CC2)cc1` [Levobetaxolol HCl], the “MBP+ mature oligodendrocyte number” value was determined as 9.7.

For `CN(C)C(=O)Nc1cccc(-c2ccc(N(C)C)cc2)c1` [Atglistatin], the “MBP+ mature oligodendrocyte number” value came to 6.21.

On to `COc1cc2c[n+](C)c3c4cc5c(cc4ccc3c2cc1OC)OCO5` [Nitidine chloride], for which the “MBP+ mature oligodendrocyte number” value was below -4.47.

In the case of `N#CC1(c2ccc(NC(=O)c3cccnc3NCc3ccncc3)cc2)CCCC1` [Apatinib], the “MBP+ mature oligodendrocyte number” value amounted to 2.86.

For `CN(C/C=C/C#CC(C)(C)C)Cc1cccc2ccccc12` [Terbinafine], the “MBP+ mature oligodendrocyte number” value worked out at 1.87.

Take `CN(Cc1ccc(C(C)(C)C)cc1)Cc1cccc2ccccc12` [Butenafine HCl]: the “MBP+ mature oligodendrocyte number” value is 21.1.

Take `CN(C/C=C/C#CC(C)(C)C)Cc1cccc2ccccc12` [Terbinafine HCl]: the “MBP+ mature oligodendrocyte number” value amounted to 4.54.

On to `COc1ccc(CNCc2cccc3ccccc23)cc1`, for which the “MBP+ mature oligodendrocyte number” value was -1.56.

Take `CCC(=O)O[C@]1(C(=O)CCl)[C@@H](C)C[C@H]2[C@@H]3CCC4=CC(=O)C=C[C@]4(C)[C@@]3(F)[C@@H](O)C[C@@]21C` [Clobetasol propionate]: the “MBP+ mature oligodendrocyte number” value is 12.8.

As to `C[C@H]1C[C@H]2[C@@H]3CCC4=CC(=O)C=C[C@]4(C)[C@@]3(F)[C@@H](O)C[C@]2(C)[C@@]1(O)C(=O)CO` [Betamethasone], the “MBP+ mature oligodendrocyte number” value came out at 6.53 ± 6.4.

As to `CCC(=O)O[C@]1(C(=O)SCF)[C@H](C)C[C@H]2[C@@H]3C[C@H](F)C4=CC(=O)C=C[C@]4(C)[C@@]3(F)[C@@H](O)C[C@@]21C` [Fluticasone propionate], the “MBP+ mature oligodendrocyte number” value is 8.9.

On to `C[C@@H]1C[C@H]2[C@@H]3C[C@H](F)C4=CC(=O)C=C[C@]4(C)[C@@]3(F)[C@@H](O)C[C@]2(C)[C@@]1(O)C(=O)CO` [Flumethasone], for which the “MBP+ mature oligodendrocyte number” value came out at 8.94.

Consider `CCC(=O)OCC(=O)[C@@]1(OC(=O)CC)[C@@H](C)C[C@H]2[C@@H]3CCC4=CC(=O)C=C[C@]4(C)[C@@]3(Cl)[C@@H](O)C[C@@]21C` [Beclomethasone dipropionate], for which the “MBP+ mature oligodendrocyte number” value is 7.8.

In the case of `CCC(=O)O[C@]1(C(=O)CCl)[C@@H](C)C[C@H]2[C@@H]3C[C@H](F)C4=CC(=O)C=C[C@]4(C)[C@@]3(F)[C@@H](O)C[C@@]21C` [Halobetasol Propionate], the “MBP+ mature oligodendrocyte number” value stood at 21.4.

For `CO[C@H]1C(=O)[C@]2(C)[C@@H](OC)C[C@H]3OC[C@@]3(OC(C)=O)[C@H]2[C@H](OC(=O)c2ccccc2)[C@]2(O)C[C@H](OC(=O)[C@H](O)[C@@H](NC(=O)OC(C)(C)C)c3ccccc3)C(C)=C1C2(C)C` [Cabazitaxel], the “MBP+ mature oligodendrocyte number” value is -3.71.

On to `C=CCN1CCc2c(cc(O)c(O)c2Br)[C@@H](c2ccccc2)C1` [R(+)-6-Bromo-APB hydrobromide], for which the “MBP+ mature oligodendrocyte number” value was -2.95.

`Cc1ccc(C(=O)NCCCCCC(=O)Nc2ccccc2N)cc1`: the “MBP+ mature oligodendrocyte number” value is -5.76.

With `NC(N)=NCc1cccc(I)c1` [m-Iodobenzylguanidine hemisulfate], the “MBP+ mature oligodendrocyte number” value worked out at 16.6.

For `CCN(CC)CCn1c(=O)c(Cc2ccc(OC)cc2)nc2ccccc21` [Caroverine hydrochloride], the “MBP+ mature oligodendrocyte number” value was -0.211.

As to `Cc1ccc(S(=O)(=O)OCC(=O)Nc2ccc(C(=O)O)c(O)c2)cc1`, the “MBP+ mature oligodendrocyte number” value was 2.29.

As to `CC[n+]1c(/C=C/C=C2/N(C)c3ccccc3C2(C)C)sc2ccccc21`, the “MBP+ mature oligodendrocyte number” value was below -4.47.

As to `Cc1cc(C(=O)NOCCO)c(Nc2ccc(I)cc2F)n(C)c1=O`, the “MBP+ mature oligodendrocyte number” value was -0.892.

Consider `NCCNS(=O)(=O)c1cccc2c(Cl)cccc12` [A3 hydrochloride], for which the “MBP+ mature oligodendrocyte number” value is -2.82.

`Cn1c(N2CCCCS2(=O)=O)nc(C(=O)NCc2ccc(F)cc2)c(O)c1=O`: the “MBP+ mature oligodendrocyte number” value is below -6.7.

For the compound `Cc1nnc(C(=O)NC(C)(C)c2nc(C(=O)NCc3ccc(F)cc3)c(O)c(=O)n2C)o1` [Raltegravir (MK-0518)], the “MBP+ mature oligodendrocyte number” value stood at 55.9.

With `O=C(O)c1ccccc1Nc1cccc(C(F)(F)F)c1` [Flufenamic acid], the “MBP+ mature oligodendrocyte number” value came out at 1.25.

Turning to `O=C(Nc1cccc(C(F)(F)F)c1)Nc1cc(S(=O)(=O)NC2CC2)ccc1-c1ccsc1`, the “MBP+ mature oligodendrocyte number” value stood at 18.2.

For the compound `COc1cc(OC)cc(-c2cc3cnc(N)nc3nc2NC(=O)NC(C)(C)C)c1`, the “MBP+ mature oligodendrocyte number” value was -2.43.

For the compound `CC[C@H](NC(=O)c1c(C)c(-c2ccccc2)nc2ccccc12)c1ccccc1`, the “MBP+ mature oligodendrocyte number” value is -1.61.

Consider `O=C1NC(=O)/C(=C\c2ccc3nccnc3c2)S1`, for which the “MBP+ mature oligodendrocyte number” value was -0.833.

Turning to `Clc1ccccc1C(c1ccccc1)(c1ccccc1)n1ccnc1` [Clotrimazole], the “MBP+ mature oligodendrocyte number” value worked out at 15.7 ± 1.2.

As to `FC(F)(F)c1ccccc1-n1ccnc1` [1-[2-(Trifluoromethyl)phenyl]imidazole], the “MBP+ mature oligodendrocyte number” value is -0.176.

In the case of `O=C(NCCO)c1cccc(-c2cc(Nc3ccc(OC(F)(F)F)cc3)ncn2)c1`, the “MBP+ mature oligodendrocyte number” value is -0.394.

With `CC(=O)[C@H]1CC[C@H]2[C@@H]3CC=C4C[C@@H](OS(=O)(=O)O)CC[C@]4(C)[C@H]3CC[C@]12C` [Pregnenolone sulfate sodium], the “MBP+ mature oligodendrocyte number” value was found to be 0.467.

Turning to `O=C1NC(=O)C(=Cc2ccc(-c3ccc(F)cc3)o2)S1` (stereo in doubt), the “MBP+ mature oligodendrocyte number” value came to 0.66.

On to `Clc1ccc(C(c2ccc(Cl)cc2)[n+]2ccn(CC(OCc3ccc(Cl)cc3Cl)c3ccc(Cl)cc3Cl)c2)cc1` (configuration not stated) [Calmidazolium chloride], for which the “MBP+ mature oligodendrocyte number” value is below -3.34.

With `CC(C)OC(=O)C(C(=O)OC(C)C)=C1SC=CS1` [Malotilate], the “MBP+ mature oligodendrocyte number” value worked out at 19.

Take `CCN(C(=O)c1c(O)c2c(Cl)cccc2n(C)c1=O)c1ccccc1` [Laquinimod]: the “MBP+ mature oligodendrocyte number” value is 1.45.

Take `O=C(O)[C@H](CC(=O)N1C[C@H]2CCCC[C@H]2C1)Cc1ccccc1` [Mitiglinide calcium]: the “MBP+ mature oligodendrocyte number” value was -1.54.

As to `COc1ccccc1N1CCN(CCN(C(=O)c2ccc(F)cc2)c2ccccn2)CC1` [p-MPPF dihydrochloride], the “MBP+ mature oligodendrocyte number” value came to 6.54.

`Cc1ccc(NC(=O)c2cccc(N(C)C)c2)cc1NC(=O)c1ccc(O)cc1`: the “MBP+ mature oligodendrocyte number” value was determined as 14.6.

Regarding `CNCc1ccc(C)c(NC(=O)c2ccc(Nc3nc(-c4ccccc4)c4ccccc4n3)cc2)c1`, the “MBP+ mature oligodendrocyte number” value is below -6.35.

Take `Cc1ccc(C(=O)Nc2ccc(S(=O)(=O)O)c3cc(S(=O)(=O)O)cc(S(=O)(=O)O)c23)cc1NC(=O)c1cccc(NC(=O)Nc2cccc(C(=O)Nc3cc(C(=O)Nc4ccc(S(=O)(=O)O)c5cc(S(=O)(=O)O)cc(S(=O)(=O)O)c45)ccc3C)c2)c1` [Suramin sodium salt]: the “MBP+ mature oligodendrocyte number” value is -1.35.

As to `C[C@]12CC[C@@H]3c4ccc(O)cc4CC[C@H]3[C@@H]1CCC2=O` [Estrone], the “MBP+ mature oligodendrocyte number” value was 21.6 ± 26.

For `C[C@]12CC[C@@H]3c4ccc(O)cc4CC[C@H]3[C@@H]1C[C@@H](O)[C@@H]2O` [Estriol], the “MBP+ mature oligodendrocyte number” value is -0.78.

For the compound `C[C@]12CC[C@@H]3c4ccc(O)cc4CC[C@H]3[C@@H]1CC[C@@H]2O` [beta-Estradiol], the “MBP+ mature oligodendrocyte number” value turned out to be 3.17.

As to `C[C@]12CC[C@@H]3c4ccc(O)cc4CC[C@H]3[C@@H]1CC[C@@H]2O` [Estradiol], the “MBP+ mature oligodendrocyte number” value stood at 5.47.

Take `Nc1nc2ccc(Cl)cc2n2c(-c3ccccc3)nnc12`: the “MBP+ mature oligodendrocyte number” value worked out at 0.304.

As for `Oc1c2ccccc2c2c3c(cccc13)N=N2`, the “MBP+ mature oligodendrocyte number” value was -2.59 ± 1.1.

`CCCCCCCCCCCCCCCC(=O)OC[C@H](O)[C@H]1OC(=O)C(O)=C1O` [L-Ascorbyl 6-palmitate]: the “MBP+ mature oligodendrocyte number” value was -1.84.

Consider `N[C@@H](Cc1cc(I)c(Oc2cc(I)c(O)c(I)c2)c(I)c1)C(=O)O` [L-Thyroxine], for which the “MBP+ mature oligodendrocyte number” value was -1.06.

Consider `N#Cc1ccc(C(c2ccc(C#N)cc2)n2cncn2)cc1` [Letrozole], for which the “MBP+ mature oligodendrocyte number” value was 3.69.

Turning to `c1ccc(-c2ccc(C(c3ccccc3)n3ccnc3)cc2)cc1` (configuration not stated) [Bifonazole], the “MBP+ mature oligodendrocyte number” value amounted to 52.3.

On to `CC(N)(Cc1ccc(O)cc1)C(=O)O` (racemic) [DL-alpha-Methyl-p-tyrosine], for which the “MBP+ mature oligodendrocyte number” value is 1.37.

Take `O=C(/C=C/c1ccc(O)cc1)CC(=O)/C=C/c1ccc(O)cc1` [Bisdemethoxycurcumin]: the “MBP+ mature oligodendrocyte number” value turned out to be 0.659.
